# Assay outcomes as filed in PubChem BioAssay.
# Only some compounds are listed: those with a hit (about 19% of all), similar ones and a draw of the others.
# TGFb SMAD3 inh = TGF-b pathway inhibition; 410,000 compounds, 1.2% hits; Potency, µM (series often up to 46.1 µM), without a hit: at the top dose activity, negative = inhibition, most hits filed as inhibitors; HepG2 CAGA-GFP TGF-b/SMAD3 reporter, GFP fluorescence, 18 h; TGF-beta stimulated, 500 pg/mL final; also: potency is read from the fitted curve at half-maximal effect; % is scaled to controls: 0 for no effect and ±100 for the full control effect; nearly all actives have a fitted effect of over 65% in size
#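 TGF-beta reporter screen: HEPG2 CAGA-GFP, 1% FBS, 500 pg/mL TGF-beta final, 18 h; per-cell GFP summed per well; curves fitted and categorized by class.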
# DT40 TDP1 no CPT = qHTS for Inhibitors of human tyrosyl-DNA phosphodiesterase 1 (TDP1): qHTS in cells in absence of CPT; DT40 Tdp1-/- hTDP1 cells, no CPT, ATP luminescence, 48 h; 420,000 compounds, 15% hits; Potency, µM (titrated, usually from 46.2 µM), inactives show at the highest dose activity change, negative = growth inhibition, hits mostly inhibitors; also: potency is read from the fitted curve at half-maximal effect; % is scaled to controls: 0 for no effect and ±100 for the full control effect; nearly all actives have a fitted effect of over 55% in size
#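 DT40 Tdp1-/-;hTDP1 cells, no CPT (DMSO vehicle only), 400 cells/well; compounds pin-transferred; ≥48 hr, 37 °C; CellTiter-Glo 30 min RT dark, luminescence read.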
# IL1B secr inh = blocks inflammasome-driven IL-1 beta release; THP-1 LPS/ATP IL-1B secretion, AlphaLISA, 16 h; stronger effect = lower value; activity change, % at 57.5 µM; 360,000 compounds, 4.7% hits; in the data active = activity change below about -50%; inconclusive = mostly about -30% to -49%; also: % is scaled to controls: 0 for no effect and ±100 for the full control effect
#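 THP-1 cells pretreated 1 hr with compounds (up to 57.5 uM final), then stimulated with LPS (250 ng/mL final) plus ATP (1.25 mM final); secreted IL-1B measured by AlphaLISA after 16 hr, decreased signal indicating inhibition.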
# ASM inhibitor = blocks human secretory acid sphingomyelinase; placental ASM, HMU-PC fluorogenic substrate, 60 min; Potency, µM (titrated, usually from 57.5 µM), for the others: top-dose activity change, negative = inhibition, most hits filed as inhibitors; 340,000 compounds, 0.006% hits; P17405; AID 504937; also: potency is read from the fitted curve at half-maximal effect
# Target sequence (P17405 47-631 limits assumed): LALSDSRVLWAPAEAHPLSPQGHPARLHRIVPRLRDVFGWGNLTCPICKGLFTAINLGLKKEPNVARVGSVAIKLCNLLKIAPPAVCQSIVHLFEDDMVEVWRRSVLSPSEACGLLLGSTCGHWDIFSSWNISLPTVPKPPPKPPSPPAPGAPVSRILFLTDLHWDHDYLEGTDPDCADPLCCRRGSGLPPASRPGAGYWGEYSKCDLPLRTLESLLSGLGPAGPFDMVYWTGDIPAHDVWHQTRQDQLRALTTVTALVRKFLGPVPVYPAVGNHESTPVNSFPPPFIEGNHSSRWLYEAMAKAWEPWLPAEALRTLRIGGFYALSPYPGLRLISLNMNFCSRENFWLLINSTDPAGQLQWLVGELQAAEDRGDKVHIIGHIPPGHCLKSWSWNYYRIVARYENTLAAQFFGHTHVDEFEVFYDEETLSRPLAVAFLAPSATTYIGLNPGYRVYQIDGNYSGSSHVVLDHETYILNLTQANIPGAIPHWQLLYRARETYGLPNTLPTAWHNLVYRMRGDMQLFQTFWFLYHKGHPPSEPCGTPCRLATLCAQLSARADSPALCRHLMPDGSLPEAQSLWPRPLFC
#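 HMU-PC0 cleavage (9 uM final) by human placental ASM, 60 min at 37 °C following 10 min compound exposure at RT; stopped at pH 10, fluorescence Ex 386/Em 447 nm.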
# HepG2 viability = counter-screen for TGF-b inhibitors: cytotoxicity in HepG2 cells | Potency, µM (top dose mostly 46.1 µM), inactives show top-dose activity change, negative = cytotoxicity, usual class: cytotoxic | HepG2 CAGA-GFP viability, ATP luminescence, 18 h | 410,000 compounds, 0.76% hits; also: potency is read from the fitted curve at half-maximal effect
#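 CellTiter-Glo luminescence gave cytotoxicity after 18 hours at 37 degrees C. The cells were HepG2 CAGA-GFP in 1% FBS DMEM, stimulated with 500 pg/mL TGF-beta after compound addition. %Activity was normalised to no-cell wells (complete cell-killing) and DMSO (no toxicity), and curves were fitted and classified.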
# TDP1 cell CPT = growth inhibition of DT40 Tdp1-/-;hTDP1 cells with camptothecin (screen for TDP1 inhibitors); chicken DT40 Tdp1-/-;hTDP1 cells + 20 nM CPT, ATP luminescence, 48 h; Potency, µM (doses to about 46.2 µM), inactives show at the highest dose activity change, negative = growth inhibition, usual class: inhibitors; 420,000 compounds, 12% hits; AID 686979; also: potency is read from the fitted curve at half-maximal effect; % is scaled to controls: 0 for no effect and ±100 for the full control effect; nearly all actives have a fitted effect of over 55% in size
#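 Chicken DT40 Tdp1-/- cells complemented with human TDP1, 400 cells/well, exposed to compounds plus 20 nM camptothecin for at least 48 h at 37 C; viability read as ATP content by CellTiter-Glo luminescence.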
# The depositor's hits bear a star; ? = inconclusive; · = not tested or not shown; [ ] = another dose, or the depositor's remark. Unless noted, calls follow the shape of the dose curve; as a rule, active = well fitted curve in the direction sought with a large enough effect; inconclusive = small, poorly fitted or top-dose-only effect, or another doubt; inactive = no such curve, though single readings can be large; an effect the other way counts as inactive or inconclusive.
SMILES,TGFb SMAD3 inh,DT40 TDP1 no CPT,IL1B secr inh,ASM inhibitor,HepG2 viability,TDP1 cell CPT
COc1cccc(CN(C)C(=O)[C@@H](NC(=O)c2ccc(C)cc2)C(C)C)c1,0%,21µM*,-20,3%,-8%,21µM*
Cc1ccc(NC(=S)N2CCC(N(C)CC3CCCO3)CC2)cc1 (stereo unspecified),-9%,8%,-11,2%,-35%,4%
C=CCn1c(-c2ccccc2)nc2nc3ccccc3nc21,-20%,18µM*,-7,87%,2%,18µM*
CC1CCCCN1Cc1c(O)ccc2c(=O)c(-c3nc4ccccc4s3)c(N)oc12 (stereo unspecified),?,23µM*,-30,0%,-25%,?
NC1(c2ccc(-c3nc4ccn5c(=O)[nH]nc5c4cc3-c3ccccc3)cc2)CCC1,7.9µM*,0.6µM*,·,·,13µM*,0.38µM*
Cn1cc(-c2csc(C(C)(O)c3cccnc3)n2)cn1 (stereo unspecified),7%,-5%,7,·,2.2µM*,-15%
COc1cc(OC)c(NC(=O)N2CCc3c([nH]c4ccccc34)C2c2ccccc2F)cc1Cl (stereo unspecified),2%,23µM*,·,·,10%,18µM*
O=C(NCCn1ccc2ccccc21)c1ccc(S(=O)(=O)N2CCCCC2)cc1,?,23µM*,20,0%,-31%,?
CCN(C(=O)c1cn(CC(C)C)c(=O)c2cc(OC)c(OC)cc12)c1cc(OC)ccc1OC,?,15µM*,·,·,-28%,13µM*
Cc1ccc(NS(=O)(=O)c2cc([N+](=O)[O-])ccc2N/N=C/c2sc(N3CCOCC3)nc2-c2ccccc2)c(C)c1,52%,18µM*,0,-9%,2%,21µM*
COc1ccc(Cc2nnc(NC(=O)c3c(-c4ccccc4)noc3C)s2)cc1,1%,-16%,35,-6%,-5%,-7%
COc1ccc(CNC/C=C/c2ccccc2)cc1,10%,?,-14,-2%,-7%,?
CC(C)(CCl)C(=O)Nc1ccnc(-c2ccncc2)n1,?,?,57,2%,-24%,0%
Cc1ccc(-c2noc(C3CCCN(C(=O)c4c(F)cccc4F)C3)n2)cc1 (stereo unspecified),-28%,21µM*,-17,-4%,-1%,?
CC(NC(=O)COC(=O)C1CSC2(C)CCC(=O)N12)C12CC3CC(CC(C3)C1)C2 (stereo unspecified),6%,-4%,10,7%,5%,-5%
CCC1CCCCN1CCCNC(=O)c1cn(CC(C)C)c(=O)c2cc(OC)c(OC)cc12 (stereo unspecified),5%,1.8µM*,?,0%,-37%,1%
Cc1ccc(-c2nc(C#N)c(N3CCC(C(N)=O)CC3)o2)cc1,2%,-3%,-30,5%,-17%,-1%
CCN(CC)CC(=O)Nc1ccc2c(c1)Nc1ccccc1CC2,9%,16µM*,-14,-10%,-50%,?
CCOc1cc(/C=N/NC(=O)c2nnn(-c3nonc3N)c2C)ccc1OCc1ccc(F)cc1,0%,13%,0,105%,7%,-28%
Nc1nc(CN2CCCCC2)cs1,12%,-4%,0,-2%,4%,-2%
Fc1ccccc1CCNc1c2c(nc3ncnn13)CCCC2,-23%,5.2µM*,-1,1%,-4%,9.2µM*
